# Experimental data as given in PMC11006913.
# Changes are numbered by the printed parent chain.
# Legend:
# Test in all cases: PBM; 200 nM protein, PBS
# Conditions in all cases: dsDNA, one strand shown
# CRX [1] = target: CRX (Homo sapiens, UniProt O43186 26-111)
# VENTX [2] = target: T1, VENTX (Homo sapiens, UniProt O95231 78-163, R121Q)
# T1 sequence: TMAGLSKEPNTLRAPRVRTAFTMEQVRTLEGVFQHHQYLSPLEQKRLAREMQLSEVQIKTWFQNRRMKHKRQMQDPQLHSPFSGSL
# VENTX [3] = target: T2, VENTX (Homo sapiens, UniProt O95231 78-163)
# T2 sequence: T1 sequence with Q44R
# VENTX [4] = target: T3, VENTX (Homo sapiens, UniProt O95231 78-163, Y115F)
# T3 sequence: T1 sequence with Y38F, Q44R
# CRX [5] = target: CRX (Homo sapiens, UniProt O43186 26-111, E42D)
# CRX [6] = target: CRX (Homo sapiens, UniProt O43186 26-111, R41L)
# PITX2 = PITX2 (Homo sapiens, UniProt Q99697 72-157)
# SIX6 [7] = target: T4, SIX6 (Homo sapiens, UniProt O95475 114-200, L167I)
# T4 sequence: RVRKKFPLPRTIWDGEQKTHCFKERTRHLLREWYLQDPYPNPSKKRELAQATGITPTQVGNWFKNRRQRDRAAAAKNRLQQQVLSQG
# SIX6 [8] = target: T5, SIX6 (Homo sapiens, UniProt O95475 114-200, L143V)
# T5 sequence: T4 sequence with L30V, I54L
# SIX6 [9] = target: T6, SIX6 (Homo sapiens, UniProt O95475 114-200, H141N)
# T6 sequence: T4 sequence with H28N, I54L
# SIX6 [10] = target: T7, SIX6 (Homo sapiens, UniProt O95475 114-200, T165P)
# T7 sequence: T4 sequence with T52P, I54L
# SIX6 [11] = target: T8, SIX6 (Homo sapiens, UniProt O95475 114-200, L167M)
# T8 sequence: T4 sequence with I54M
# SIX6 [12] = target: T9, SIX6 (Homo sapiens, UniProt O95475 114-200, L143M)
# T9 sequence: T4 sequence with L30M, I54L
# SIX6 [13] = target: T10, SIX6 (Homo sapiens, UniProt O95475 114-200, L143I)
# T10 sequence: T4 sequence with L30I, I54L
# SIX6 [14] = target: T11, SIX6 (Homo sapiens, UniProt O95475 114-200, T165G)
# T11 sequence: T4 sequence with T52G, I54L
# SIX6 [15] = target: T12, SIX6 (Homo sapiens, UniProt O95475 114-200, T139Q)
# T12 sequence: T4 sequence with T26Q, I54L
# SIX6 [16] = target: T13, SIX6 (Homo sapiens, UniProt O95475 114-200, T165A)
# T13 sequence: T4 sequence with T52A, I54L
# SIX6 [17] = target: T14, SIX6 (Homo sapiens, UniProt O95475 114-200, L167V)
# T14 sequence: T4 sequence with I54V
# SIX6 [18] = target: T15, SIX6 (Homo sapiens, UniProt O95475 114-200)
# T15 sequence: T4 sequence with I54L
# SIX6 [19] = target: T16, SIX6 (Homo sapiens, UniProt O95475 114-200, T165I)
# T16 sequence: T4 sequence with T52I, I54L
# HOXB6 [20] = target: HOXB6 (Homo sapiens, UniProt P17509 132-218, K202E)
# HOXB6 [21] = target: HOXB6 (Homo sapiens, UniProt P17509 132-218)
# HOXA2 [22] = target: HOXA2 (Homo sapiens, UniProt O43364 129-215, R185T)
# HOXA2 [23] = target: HOXA2 (Homo sapiens, UniProt O43364 129-215, R185K)
# HOXA2 [24] = target: HOXA2 (Homo sapiens, UniProt O43364 129-215, Y150S)
# HOXA2 [25] = target: HOXA2 (Homo sapiens, UniProt O43364 129-215)
# HOXA2 (Homo sapiens, UniProt O43364 129-215), sequence (O43364 129-215): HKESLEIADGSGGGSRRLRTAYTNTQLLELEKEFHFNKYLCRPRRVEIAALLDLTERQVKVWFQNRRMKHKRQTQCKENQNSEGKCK
# CRX (Homo sapiens, UniProt O43186 26-111, E42D), sequence (O43186 26-111 E42D): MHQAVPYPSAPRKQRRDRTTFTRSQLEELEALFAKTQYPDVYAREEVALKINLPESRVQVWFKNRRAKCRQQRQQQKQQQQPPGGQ
# CRX (Homo sapiens, UniProt O43186 26-111), sequence (O43186 26-111): as the sequence (O43186 26-111 E42D) above, with D17E counted along it
# CRX (Homo sapiens, UniProt O43186 26-111, R41L), sequence (O43186 26-111 R41L): as the sequence (O43186 26-111 E42D) above, with R16L, D17E counted along it
# HOXA2 (Homo sapiens, UniProt O43364 129-215, R185T), sequence (O43364 129-215 R185T): as the sequence (O43364 129-215) above, with R57T counted along it
# HOXB6 (Homo sapiens, UniProt P17509 132-218, K202E), sequence (P17509 132-218 K202E): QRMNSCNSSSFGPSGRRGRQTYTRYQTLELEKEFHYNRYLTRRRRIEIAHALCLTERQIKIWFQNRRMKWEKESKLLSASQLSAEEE
# HOXA2 (Homo sapiens, UniProt O43364 129-215, R185K), sequence (O43364 129-215 R185K): as the sequence (O43364 129-215) above, with R57K counted along it
# HOXB6 (Homo sapiens, UniProt P17509 132-218), sequence (P17509 132-218): as the sequence (P17509 132-218 K202E) above, with E71K counted along it
# HOXA2 (Homo sapiens, UniProt O43364 129-215, Y150S), sequence (O43364 129-215 Y150S): as the sequence (O43364 129-215) above, with Y22S counted along it
sequence,measurement,setting,value
CCCGACCC,binding signal,CRX [1],"7.98 upbm affinity estimate (log intensity, higher = more binding, comparable within an allelic series)"
same,binding signal,VENTX [2],"7.97 upbm affinity estimate (log intensity, higher = more binding, comparable within an allelic series)"
same,binding signal,VENTX [3],"8.07 upbm affinity estimate (log intensity, higher = more binding, comparable within an allelic series)"
same,binding signal,VENTX [4],"8.09 upbm affinity estimate (log intensity, higher = more binding, comparable within an allelic series)"
same,binding signal,CRX [5],"8.12 upbm affinity estimate (log intensity, higher = more binding, comparable within an allelic series)"
same,binding signal,CRX [6],"8.25 upbm affinity estimate (log intensity, higher = more binding, comparable within an allelic series)"
CAGATTAG,binding signal,CRX [1],"13.1 upbm affinity estimate (log intensity, higher = more binding, comparable within an allelic series)"
same,binding signal,VENTX [2],"10.6 upbm affinity estimate (log intensity, higher = more binding, comparable within an allelic series)"
same,binding signal,VENTX [4],"10.7 upbm affinity estimate (log intensity, higher = more binding, comparable within an allelic series)"
same,binding signal,CRX [5],"13.1 upbm affinity estimate (log intensity, higher = more binding, comparable within an allelic series)"
same,binding signal,PITX2,"12.3 upbm affinity estimate (log intensity, higher = more binding, comparable within an allelic series)"
same,binding signal,CRX [6],"12.6 upbm affinity estimate (log intensity, higher = more binding, comparable within an allelic series)"
CGGATGAG,binding signal,CRX [1],"9.93 upbm affinity estimate (log intensity, higher = more binding, comparable within an allelic series)"
AGGTGCCC,binding signal,CRX [1],"8.39 upbm affinity estimate (log intensity, higher = more binding, comparable within an allelic series)"
same,binding signal,SIX6 [7],"8.91 upbm affinity estimate (log intensity, higher = more binding, comparable within an allelic series)"
same,binding signal,SIX6 [8],"8.83 upbm affinity estimate (log intensity, higher = more binding, comparable within an allelic series)"
same,binding signal,SIX6 [9],"8.91 upbm affinity estimate (log intensity, higher = more binding, comparable within an allelic series)"
same,binding signal,SIX6 [10],"8.95 upbm affinity estimate (log intensity, higher = more binding, comparable within an allelic series)"
same,binding signal,SIX6 [11],"8.85 upbm affinity estimate (log intensity, higher = more binding, comparable within an allelic series)"
same,binding signal,SIX6 [12],"8.84 upbm affinity estimate (log intensity, higher = more binding, comparable within an allelic series)"
same,binding signal,SIX6 [13],"8.86 upbm affinity estimate (log intensity, higher = more binding, comparable within an allelic series)"
same,binding signal,SIX6 [14],"8.89 upbm affinity estimate (log intensity, higher = more binding, comparable within an allelic series)"
same,binding signal,SIX6 [15],"8.92 upbm affinity estimate (log intensity, higher = more binding, comparable within an allelic series)"
same,binding signal,CRX [5],"8.38 upbm affinity estimate (log intensity, higher = more binding, comparable within an allelic series)"
same,binding signal,SIX6 [16],"8.85 upbm affinity estimate (log intensity, higher = more binding, comparable within an allelic series)"
same,binding signal,SIX6 [17],"8.9 upbm affinity estimate (log intensity, higher = more binding, comparable within an allelic series)"
same,binding signal,SIX6 [18],"8.78 upbm affinity estimate (log intensity, higher = more binding, comparable within an allelic series)"
same,binding signal,SIX6 [19],"8.87 upbm affinity estimate (log intensity, higher = more binding, comparable within an allelic series)"
same,binding signal,CRX [6],"8.35 upbm affinity estimate (log intensity, higher = more binding, comparable within an allelic series)"
CAGGGCGG,binding signal,CRX [1],"8.46 upbm affinity estimate (log intensity, higher = more binding, comparable within an allelic series)"
same,binding signal,HOXB6 [20],"8.95 upbm affinity estimate (log intensity, higher = more binding, comparable within an allelic series)"
same,binding signal,CRX [5],"8.33 upbm affinity estimate (log intensity, higher = more binding, comparable within an allelic series)"
same,binding signal,CRX [6],"8.31 upbm affinity estimate (log intensity, higher = more binding, comparable within an allelic series)"
same,binding signal,HOXB6 [21],"8.83 upbm affinity estimate (log intensity, higher = more binding, comparable within an allelic series)"
CCGGGGCG,binding signal,CRX [1],"8.1 upbm affinity estimate (log intensity, higher = more binding, comparable within an allelic series)"
same,binding signal,HOXA2 [22],"7.04 upbm affinity estimate (log intensity, higher = more binding, comparable within an allelic series)"
same,binding signal,CRX [5],"8.23 upbm affinity estimate (log intensity, higher = more binding, comparable within an allelic series)"
same,binding signal,HOXA2 [23],"10 upbm affinity estimate (log intensity, higher = more binding, comparable within an allelic series)"
same,binding signal,HOXA2 [24],"10.3 upbm affinity estimate (log intensity, higher = more binding, comparable within an allelic series)"
same,binding signal,CRX [6],"8.38 upbm affinity estimate (log intensity, higher = more binding, comparable within an allelic series)"
same,binding signal,HOXA2 [25],"7 upbm affinity estimate (log intensity, higher = more binding, comparable within an allelic series)"
